Screening results deposited in PubChem BioAssay by National Center for Advancing Translational Sciences (NCATS).
KCNH2 WT inh: KCNH2 (human, wildtype) channel inhibition; U2OS, BacMam KCNH2, thallium flux FluxOr; active compounds read low; activity change, % at 1.84 µM; 340,000 compounds, 0.37% hits; AID 720551;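 active = maximum activity change below -70%; inconclusive = maximum activity change between -70% and -50%; inactive = maximum activity change above -50%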; also: % is scaled to controls: 0 for no effect and ±100 for the full control effect
Target sequence (Q12809 whole entry, looked up): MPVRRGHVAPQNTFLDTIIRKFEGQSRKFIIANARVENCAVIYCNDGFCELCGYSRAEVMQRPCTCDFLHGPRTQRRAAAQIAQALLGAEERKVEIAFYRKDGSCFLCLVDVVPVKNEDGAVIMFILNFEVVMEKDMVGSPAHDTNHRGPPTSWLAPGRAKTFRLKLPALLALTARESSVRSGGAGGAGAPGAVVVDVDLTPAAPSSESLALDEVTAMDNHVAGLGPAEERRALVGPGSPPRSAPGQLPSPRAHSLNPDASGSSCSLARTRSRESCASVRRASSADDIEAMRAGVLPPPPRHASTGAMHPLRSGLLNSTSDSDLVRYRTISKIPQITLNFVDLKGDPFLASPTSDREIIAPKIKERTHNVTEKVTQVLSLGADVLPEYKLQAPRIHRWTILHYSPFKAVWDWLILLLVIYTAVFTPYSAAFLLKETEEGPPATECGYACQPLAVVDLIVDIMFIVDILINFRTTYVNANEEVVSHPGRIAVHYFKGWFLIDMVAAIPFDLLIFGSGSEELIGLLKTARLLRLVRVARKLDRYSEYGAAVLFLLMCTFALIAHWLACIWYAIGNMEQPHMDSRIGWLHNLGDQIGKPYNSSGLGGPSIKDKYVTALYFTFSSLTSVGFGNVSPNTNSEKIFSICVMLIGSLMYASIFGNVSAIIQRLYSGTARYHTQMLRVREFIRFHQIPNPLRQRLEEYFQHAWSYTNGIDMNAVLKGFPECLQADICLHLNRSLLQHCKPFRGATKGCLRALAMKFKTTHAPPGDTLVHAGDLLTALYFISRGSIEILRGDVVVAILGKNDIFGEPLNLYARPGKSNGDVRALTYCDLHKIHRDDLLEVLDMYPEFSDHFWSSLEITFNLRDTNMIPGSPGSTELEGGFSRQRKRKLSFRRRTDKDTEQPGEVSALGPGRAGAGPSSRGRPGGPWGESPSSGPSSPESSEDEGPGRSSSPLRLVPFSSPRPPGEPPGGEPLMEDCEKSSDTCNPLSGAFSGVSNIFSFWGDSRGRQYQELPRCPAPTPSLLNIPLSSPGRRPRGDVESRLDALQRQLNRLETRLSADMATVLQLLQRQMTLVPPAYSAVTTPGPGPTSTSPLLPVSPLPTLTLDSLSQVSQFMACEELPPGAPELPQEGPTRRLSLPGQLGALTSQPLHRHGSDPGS
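U2OS cells transduced with wild-type KCNH2 virus are loaded with FluxOr dye for 45 min, and thallium flux is measured in kinetic reads before and after stimulation buffer. Rate constants are normalized to DMSO controls.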
12-LOX inh: ALOX12 (human) lipoxygenase inhibition; purified 12hLO, xylenol orange hydroperoxide absorbance; 580,000 compounds, 1.1% hits; Potency, µM (titrated, usually from 108 µM), inactives show at the highest dose activity change, negative = inhibition, most hits filed as inhibitors; P18054; also: potency is read from the fitted curve at half-maximal effect; % is scaled to controls: 0 for no effect and ±100 for the full control effect
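Hydroperoxide product was detected by ferrous iron/xylenol orange as the 573 to 405 nm absorbance ratio. Arachidonic acid at 40 uM (final) was turned over for 30 min at room temperature by 150 nM human 12hLO, pH 7.0 Hepes buffer, after 15 min compound preincubation.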
BCR signal inh: blocks chronic active B-cell receptor signaling | ABC-DLBCL IkBa-CBG/CBR reporter, luminescence ratio, 4 h | Potency, µM (doses to about 46.1 µM), without a hit: at the highest dose activity change, negative = inhibition, most hits filed as inhibitors | 340,000 compounds, 0.05% hits | AID 493014; active = well fitted inhibition curve with a large enough effect in the signal ratio, with a control signal flat, not every such curve was filed as active; inconclusive = small, poorly fitted or top-dose-only effect, or effect the other way, or a change in a side signal; the % refers to the signal ratio;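 also: potency is read from the fitted curve at half-maximal effect; plate controls were basal doxycycline-induced cells for no effect and cells given 10 µM MG132 for full effect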
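Cell line TMD8 (human ABC DLBCL), stably expressing tet-inducible CBG68-IkBa fusion and CBR; IMDM/0.5% FBS; cpd up to 46 uM; dox induction, 4 h, 37C/5% CO2; dual luminescence; green/red ratio; MG132 control.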
ClpP mod: qHTS Assay for Activators of ClpP; purified B. subtilis ClpP, FRET peptide cleavage, 20 min; 340,000 compounds, 1.9% hits; ATP-dependent Clp protease proteolytic subunit (Bacillus subtilis (strain 168)), P80244; Potency, µM (titrated, usually from 57.5 µM), without a hit: at the top dose activity change, negative = active; active = well fitted falling curve with a large enough effect; inconclusive = small, poorly fitted or top-dose-only effect; inactive = no such curve, though single readings can be large or run the other way; also: potency is read from the fitted curve at half-maximal effect; the source files actives as falling curves though it sought activators and does not explain the sign; nearly all actives have a fitted effect of over 65% in size
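Purified B. subtilis ClpP, 10 microg/mL final in Tris/HCl pH8 with KCl, BSA, glycerol and Tween-20, cleaved an Abz/nitrotyrosine-quenched decapeptide. Fluorescence (ex 320, em 430) was read at 0 and 20 min at room temperature. Delta was normalized to 5.8 microM ADEP and DMSO/no-enzyme controls.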
LDHA block: inhibitors of human lactate dehydrogenase A; purified LDHA, NADH/diaphorase-resazurin fluorescence; active compounds read low; activity change, % (values are at about 110 or 230 µM); 480,000 compounds, 0.15% hits; in the data active = activity change below about -30%; inconclusive = mostly about -25% to -30%;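 also: plate controls were DMSO wells for no effect and wells without enzyme for full effect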
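Resorufin fluorescence (ex540/em590), read at 0 and 20 min after diaphorase/resazurin addition, reports the NADH left after a 5 min room-temperature reaction of 2 nM human LDH5 with 0.06 mM NADH and 0.2 mM pyruvate.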
KCNH2 3.1 inh: inhibitors of human KCNH2 3.1 potassium channel isoform. U2OS KCNH2 3.1, thallium flux FluxOr; active compounds read low. activity change, % (tested at about 1.8 µM). 340,000 compounds, 0.95% hits;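 active = maximum activity change below -70%; inconclusive = maximum activity change from -70% to -50%; inactive = maximum activity change above -50%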;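 also: thallium influx rate constant from kinetic fluorescence after stimulation buffer; % is scaled to controls: 0 for no effect and ±100 for the full control effect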
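U2OS cells transduced with KCNH2 3.1 mutant virus (1.77 x 10^8 /mL, 4 h), plated overnight at 37 C, loaded 45 min with FluxOr dye plus Red40 quencher. Thallium flux rate constant from kinetic reads after stimulation buffer, normalised to controls.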
ClpP validation: Bacillus subtilis ClpP inhibition, validated hit; AID 743245; Potency, µM (highest dose often 57.5 µM), without a hit: at the top dose activity change, negative = inhibition, usual class: inhibitors; shares compounds with ClpP mod; purified B. subtilis ClpP, FRET-FV substrate cleavage, 20 min; 470 compounds, 40% hits; also: potency is read from the fitted curve at half-maximal effect; % is scaled to controls: 0 for no effect and ±100 for the full control effect; nearly all actives have a fitted effect of over 70% in size
Starred values were filed as active, the others as inactive; i = inactive; ? = inconclusive; / = not tested or not shown; [ ] = remark or other dose. Compounds with a hit are over-represented: about 3% of the library has one in this group of screens. Unless noted, calls follow the shape of the dose curve; as a rule, active = well fitted curve in the direction sought with a large enough effect; inconclusive = small, poorly fitted or top-dose-only effect, or another doubt; inactive = no such curve, though single readings can be large; an effect the other way counts as inactive or inconclusive.

SMILES | KCNH2 WT inh | 12-LOX inh | BCR signal inh | ClpP mod | LDHA block | KCNH2 3.1 inh | ClpP validation
Cc1cccc(NC(=O)c2cccc(NC(=O)Cc3cccs3)c2)c1 | 4 | -7% | -25% | / | -16 | 4 | /
Cc1nn2c(NCC(C)C)c3c(nc2c1-c1ccccc1)CCC3 | 6 | / | -1% | 7.9µM* | 5 | 18 | 4.9µM*
Cc1cccc(OCC2(CNC3CCN(C)CC3)C[C@@H](O)[C@@H](O)C2)n1 (stereo partly drawn) | / | 15%[176 µM] | / | / | / | / | /
Cc1ccc(C2=CC(C)(c3ccc(C)cc3)Nc3nc(C(F)(F)F)nn32)cc1 (stereo not drawn) | -4 | -21% | 9% | / | -1 | 20 | /
CCC(C(=O)NC1CCN(c2cn[nH]c(=O)c2)CC1)c1ccccc1 (stereo not drawn) | / | 45% | / | / | / | / | /
COc1cc(/C=N/NC(=O)c2ccncc2)cc2c1OCO2 | / | 19% | -2% | 0% | -4 | 19 | /
Cc1nc(-c2ccc(Cl)cc2)sc1C1(C)CC(c2c(Cl)cccc2Cl)=NO1 (stereo not drawn) | -4 | 1% | ? | 10µM* | -8 | 2 | 27µM*
O=C(c1ccccc1)N1CCC2(CC1)CC(N(Cc1ccc(F)cc1)C1CC1)CCO2 (stereo not drawn) | / | 23% | / | / | / | / | /
COc1cccc(-n2cc(CN(C)Cc3cn(-c4ccccc4)nn3)cn2)c1 | / | 38% | / | / | / | / | /
COc1cccc(OCC(O)CN2CCC(Cc3ccccc3)CC2)c1 (stereo not drawn) | 39 | 0% | -1% | 1% | -2 | -49 | /
CCOC(=O)c1c(-c2ccc(OC)cc2)cn2ccccc12 | -4 | -21% | ? | 4% | -13 | -10 | /
CNC(=O)N1CCC(C2CCN(C(=O)C3CCCC3)C2)CC1 (stereo not drawn) | / | 30% | / | / | / | / | /
O=S(=O)(c1ccc2c(c1)CCCC2)N1CCN(c2nc(-c3cccs3)nc3ccccc23)CC1 | / | / | / | 8.9µM* | -3 | / | 24µM*
CCOc1ccc(S(=O)(=O)Nc2ccc(C)cc2)cc1-c1nc2c(C(C)(C)C)nn(C)c2c(=O)[nH]1 | / | -14% | / | / | 0 | / | /
COc1ccc(C(=O)Nc2ccc(N3CCOCC3)cc2)cc1S(=O)(=O)NC1CCCC1 | -10 | -8% | -3% | 8.9µM* | 3 | 15 | -1%
COC(C[C@H](O)C[C@@H](O)[C@H](C)OCc1ccccc1)OC | -8 | 3% | -3% | -1% | -5 | -2 | /
O=C(O)CCc1nc(-c2ccccc2)c(-c2ccccc2)o1 | / | -4%[22.9 µM] | 4% | / | / | / | /
COc1ccccc1OCCNC(=O)c1ccc2c(c1)OCCO2 | -9 | 2% | ? | 7.9µM* | -7 | 0 | -1%
COc1cc(NC(=O)Cn2c(C(=O)c3cccc(F)c3)nc3ccccc32)cc(OC)c1 | / | 1% | / | / | -2 | / | /
CCN(CC(=O)Nc1c(F)cccc1F)C(=O)c1ccc(C2SCCS2)cc1 | 2 | 10% | -28% | 74% | -4 | -4 | 0%
COc1ccc(C(=O)NNC(=S)NC(=O)c2ccco2)cc1 | 3 | 0% | ? | 1% | 0 | -4 | /
O=C(O)CCc1nn2c3ccccc3n(CCO)c2nc1=O | 6 | -20% | -1% | / | -1 | -2 | /
Cc1ccc(C)c(C(=O)Nc2ccc(-c3nc4ccc(C)cc4s3)cc2)c1 | / | -20% | / | / | -5 | / | /
Cc1csc(NC(=O)c2nn(C)c(=O)c3ccccc23)n1 | / | ? | / | / | -22 | / | /
CCOc1ccccc1C(=O)Oc1ccc(OC)cc1 | / | 5% | / | / | 3 | / | /
SMILES | KCNH2 WT inh | 12-LOX inh | BCR signal inh | ClpP mod | LDHA block | KCNH2 3.1 inh | ClpP validation
Cc1[nH]c(=S)sc1Cc1ccc(F)cc1 | -13 | ? | -5% | 1% | -1 | -1 | /
O=C(C1CCCCC1)N1CCC2(CN[S+](=O)([O-])c3cnccc3O2)C1 (stereo not drawn) | / | 12%[6.33 µM] | / | / | / | / | /
CS(=O)(=O)N1CCCc2cc(C(=O)Nc3cccc(-c4nnc5n4CCCCC5)c3)ccc21 | / | -8% | / | / | -6 | / | /
CCOc1ccccc1N1CC(C(=O)Nc2ccc3c(c2)OCCO3)CC1=O (stereo not drawn) | -10 | 13% | ? | 7.9µM* | -5 | -3 | 0%
C#CCNC(=O)c1nc(-c2ccccc2OC)c2cnccn12 | / | 1%[6.33 µM] | / | / | / | / | /
Cc1cccc(C(=O)N2CCN(c3ncnc4c3cnn4-c3ccccc3)CC2)c1 | 2 | 138% | -2% | 116% | -3 | -13 | -5%
Cc1nnc(N2C(=O)C(O)=C(C(=O)c3ccco3)C2c2cccc([N+](=O)[O-])c2)s1 (stereo not drawn) | -3 | ? | 14% | 0% | 5 | 7 | /
COCCCNC(=O)c1c(N)n(-c2cccc(S(N)(=O)=O)c2)c2nc3ccccc3nc12 | -17 | 0% | ? | 8.9µM* | -3 | 6 | ?
FC(F)(F)c1cc(-c2ccc(Cl)cc2)nc2ncnn12 | 11 | 0% | -2% | 2.8µM* | -4 | -1 | 17µM*
CCN1CCN(CCCNC(=O)Cn2nc(C)n3c(cc4cc(C)ccc43)c2=O)CC1 | / | -5% | / | ? | 3 | / | ?
c1cncc(C2Nc3ccccc3-c3nc4ccccc4n32)c1 (stereo not drawn) | -8 | 10% | ? | 3.2µM* | -2 | -3 | 27µM*
Cc1ccc2oc(-c3cccc(NC(=O)c4cc(-n5cnnc5)ccc4Cl)c3)nc2c1 | 1 | 0% | ? | 134% | 0 | 20 | -23%
COc1ccccc1NC(=O)c1ccc(COc2ccc3c(c2)CCC3)cc1 | -2 | 3% | ? | 219% | -4 | -14 | -19%
Cn1cc(C(C(=O)O)N2CCC(Cc3ccccc3)CC2)c2ccc(C(=O)O)cc21 (stereo not drawn) | / | -5% | / | / | 8 | / | /
CCCn1c(=O)c2c(C(F)(F)F)cc(-c3ccco3)nc2n(CCC)c1=O | 3 | 4% | 0% | 1.8µM* | -7 | 3 | 6.9µM*
O=C(NCc1cccc(F)c1)c1ccc(NC(=O)c2nsc3ccccc23)cc1 | / | 4% | / | 36% | 1 | / | ?
COc1ccccc1CNC(=O)c1ccc(Nc2nc3ccccc3n3nnnc23)cc1 | / | -2% | / | i | -6 | / | 15µM*
CCC(C)c1ccc(S(=O)(=O)N2CCN(C(=O)COc3ccc4c(C)cc(=O)oc4c3)CC2)cc1 (stereo not drawn) | -8 | 0% | ? | ? | -3 | -12 | /
NC(=O)c1ccccc1NC(=O)CSc1nc2ccccc2c(=O)[nH]1 | -8 | 0% | 10% | -2% | 4 | -4 | /
CCOc1cc(/C=C2/C(=O)ON=C2C)ccc1OCc1ccccc1 | 5 | ? | ? | / | -6 | 3 | /
Cc1cc(Cl)cc(C)c1OCCCCCn1ccnc1 | 12 | ? | -1% | 0% | 0 | -2 | /
O=C1Nc2ccc(-c3cccs3)cc2C(=O)N2CC[C@H](NS(=O)(=O)c3cccs3)[C@@H]12 | / | -4% | / | / | / | / | /
